Measured values taken from PubChem BioAssay AID1159580 (chemical genetic matrix, 2015).
The campaign covered roughly 5,500 compounds. About 2,000 (36%) were called active. Roughly 18% stayed inconclusive and do not appear here. No stated cut-off is given here; in the data, active means normalized growth mostly below about 0.91 (no sharp cut-off); inconclusive means no clear call, values can overlap the other calls; inactive means mostly above about 0.92. Some of the results follow.

Assay: chemical genetic growth profiling, strain panel (AID 1159580);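 further: tested at 20 µM; growth read once vehicle control cultures reached saturation at 30 °C; 1 = growth at the plate median or of vehicle wells; lower values mean less growth of the strain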
Conditions: S. cerevisiae deletion strains, growth OD

Measured: normalized growth

Cc1cc(N)c2ccccc2[n+]1CCCCCCCCCCCCCC[n+]1c(C)cc(N)c2ccccc21
active: locus YAL013W, strain DEP1, active compounds read low 0.365 | locus YAL040C, strain CLN3, active compounds read low 0.0844 | locus YCL061C, strain MRC1 (second series), active compounds read low 0.0514 | locus YDR150W, strain NUM1, active compounds read low 0.0556 | locus YDR363W, strain ESC2, active compounds read low 0.0835 | locus YER002W, strain NOP16, active compounds read low 0.0687 | locus YNL175C, strain NOP13, active compounds read low 0.0676 | locus YNL197C, strain WHI3, active compounds read low 0.0663 | locus YNL224C, strain SQS1, active compounds read low 0.068 | locus YOR083W, strain WHI5 (second series), active compounds read low 0.0774
